Compounds with a hit are over-represented: about 11% of the library has one in this group of screens.
ALDH1A1 inh = qHTS Assay for Inhibitors of Aldehyde Dehydrogenase 1 (ALDH1A1); Aldehyde dehydrogenase 1A1 (Homo sapiens), P00352; Purified ALDH1A1, NADH fluorescence, propionaldehyde substrate; Potency, µM (doses to about 75.3 µM), usual class: inhibitors; 220,000 compounds, 7.3% hits
PNC inhibitor = High Content Assay for Compounds that inhibit the Assembly of the Perinucleolar Compartment. PC3M PTB-GFP, PNC prevalence imaging, 16 h; hits give low values. activity change (PNC), negative = inhibition, % at 10 µM. 140,000 compounds, 3.1% hits;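 active = readout at or below -70, meaning at least 70% loss of cells showing the perinucleolar compartment, a nuclear body marking cancer cells; inconclusive = readout between -30 and a set limit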
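Compounds are pinned in duplicate onto adhered PC3M cells stably expressing GFP-tagged PTB and incubated 16 h at 37 C. Cells are then fixed, nuclei stained with Hoechst, and PNC-positive cells counted.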
HPGD inh = qHTS Assay for Inhibitors of HPGD (15-Hydroxyprostaglandin Dehydrogenase); 15-hydroxyprostaglandin dehydrogenase [NAD(+)] (Homo sapiens), P15428; Potency, µM, hits mostly inhibitors; 150,000 compounds, 4.3% hits; purified HPGD, NADH fluorescence kinetic, PGE2 substrate
Target sequence (P15428 whole entry, looked up): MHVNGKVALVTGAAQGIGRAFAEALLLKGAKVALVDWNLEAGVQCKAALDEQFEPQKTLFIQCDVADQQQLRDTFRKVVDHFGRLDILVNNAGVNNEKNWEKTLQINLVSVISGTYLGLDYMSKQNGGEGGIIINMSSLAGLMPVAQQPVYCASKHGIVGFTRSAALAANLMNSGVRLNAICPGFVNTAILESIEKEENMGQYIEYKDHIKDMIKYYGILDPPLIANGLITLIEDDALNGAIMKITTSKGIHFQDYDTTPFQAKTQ
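NADH formation kinetics: reaction with 30 uM PGE2 and 1 mM NAD+ (final), 20 nM enzyme, Tris-HCl pH 8 with Tween 20, after 15 min compound preincubation at room temperature. Fluorescence change, last versus first of five reads.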
Hits are given with their value; 0 = inactive; ? = inconclusive; - = no result given; [ ] = remark or other dose. Unless noted, calls follow the shape of the dose curve; as a rule, active = well fitted inhibition curve with a large enough effect (not every such curve was filed as active); inconclusive = small, poorly fitted or top-dose-only effect, or another doubt; inactive = no such curve, though single readings can be large or run the other way.

SMILES | ALDH1A1 inh | PNC inhibitor | HPGD inh
O=C(COC(=O)c1n[nH]c2ccccc12)NC(=O)NC1CCCCC1 | 0 | -127 | 0
Cn1cnnc1SCC(=O)Nc1ccc2nc(SCc3ccccc3)sc2c1 | 3.55µM | 0 | ?
CC(C)n1cc(/C=N/NC(=O)COc2cccc3cccnc23)c2ccccc21 | ? | 0 | -
COc1ncc2nc(-c3cc(F)cc(F)c3)c(=O)n(C)c2n1 | 0 | - | -
CCOc1cc(S(=O)(=O)N2CCCCC2)ccc1Cl | 22µM | ? | 0
COC(=O)c1c(NC(C)=O)sc2c1CCCCC2 | 16µM | 0 | 28µM
COc1ccc(OC)c(-n2c(=O)c3ccccc3c3ccccc3c2=O)c1 | 0 | 0 | 0
O=C1CC(=C2c3ccccc3-c3ccccc32)C(=O)N1CCCCN1CCN(c2ccccc2)CC1 | 0 | 0 | 0
O=C(NCc1ccccn1)C1C2C=CC(C2)C1C(=O)Nc1ccc(F)cc1 (stereo unspecified) | 0 | 0 | 15.8µM
CC(C)C1OC2c3cccc4cccc(c34)C2N1c1ccccc1 (stereo unspecified) | 25µM | 0 | 0
Cc1nc(NS(=O)(=O)c2cccs2)c2c3c(sc2n1)CCC3 | ? | 0 | 0
O=C(c1ccccc1Oc1nnnn1-c1ccccc1)N1CCOCC1 | 0 | 0 | 0
COc1ccc(N2CC(C(=O)NCc3cccnc3)CC2=O)cc1 (stereo unspecified) | 0 | -98 | 0
COC(=O)C1=C(C(=O)OC)[C@@H]2N(C)c3ccc(OC)cc3[C@@]23C[C@@H](C(=O)OC)N(C(=O)c2cccs2)C3=N1 | 0[13.5 µM] | - | 0
CCCCc1ccc(NC(=S)NCCc2ccc(S(N)(=O)=O)cc2)cc1 | 0 | - | -
O=C1C2C3C=CC(CC3)C2C(=O)N1/N=C/c1ccc(O)cc1 (stereo unspecified) | ? | 0 | 28.2µM
CCc1ccccc1NC(=O)CSc1nnc([C@H](CCSC)NC(=O)OC(C)(C)C)o1 | 22µM | 0 | 0
OCC1CCCN1C(=S)Nc1ccccc1 (stereo unspecified) | 0 | 0 | 0
CCOC(=O)CSc1nc2cc(C(=O)N3CCCC3)ccc2c(=O)n1Cc1ccccc1 | 25µM | 0 | 0
C#CCNC(=O)C1=C[C@H](c2ccc(Br)cc2)C[C@H](OCc2ccc(CO)cc2)O1 | 0 | - | -
COc1ccccc1NC(=O)c1c(C)oc2c1CCCC2 | ? | -114 | 0
COC(=O)CC1Oc2ccccc2N(Cc2ccccc2)C1=O (stereo unspecified) | 0 | ? | 0
Cc1cc(C)n(CCN(C)c2nc3nonc3nc2NC2CC2)n1 | 0 | - | -
CC(C)CN(C(=O)COC(=O)c1cc2c(s1)CCC2)C1CCS(=O)(=O)C1 (stereo unspecified) | 0 | ? | 0
O=C(COc1ccccc1)NNC(=O)COc1ccc([N+](=O)[O-])cc1 | 0 | - | -
SMILES | ALDH1A1 inh | PNC inhibitor | HPGD inh
COC(=O)c1ccc2c(c1)SC1=C(CCCC1=O)N2 | 0 | 0 | 40µM
CNc1ccccc(-c2ccc3cc4c(cc3n2)OCO4)c1=O | ? | -109 | 0
CSc1nc(NCCOCCO)c2sc3nc(-c4ccco4)c4c(c3c2n1)CCC4 | ? | 0 | ?
COc1ccc(OC)c(N(CC(=O)Nc2ccc3c(c2)OCCO3)S(C)(=O)=O)c1 | 0 | 0 | 0
COc1cc2c(cc1OC)CN(CC(=O)Nc1ccc(C#N)cc1)CC2 | ? | 0 | 0
O=CN/C=C/c1cc(F)cc(F)c1F | 0 | - | 0
Cc1ccc2[nH]c3nc(CCCn4ccnc4-c4ccccc4)nnc3c2c1 | 0[13.5 µM] | - | -
COC(=O)c1cc(=O)[nH]c(=O)[nH]1 | 0[13.5 µM] | - | 0
O=S(=O)(c1cccc2c(S(=O)(=O)N3CCCC3)cccc12)N1CCCC1 | 0 | -129 | 0
COc1ccc(C(=O)c2sc3nc(-c4ccccc4)ccc3c2N)cc1 | ? | 0 | 0
COc1ccc(OC)c(-n2c(SCC(=O)N3CCc4ccccc43)nc3c(c2=O)SCC3)c1 | 0 | 0 | 0
CC(C)(C)c1cc(CCC(=O)NNC(=S)NC(=O)c2ccccc2)cc(C(C)(C)C)c1O | ? | 0 | 0
O=C(O)C1=C[C@@H](C2CCCCC2)C[C@@H](OCCCCO)O1 | 0 | - | -
Cc1ccc(/C=N/c2sc3c(c2C#N)CCC3)o1 | 10µM | 0 | 15.8µM
O=S(=O)(c1ccc(N2CCCCCC2)nc1)N1CCCC1 | 0 | - | -
COc1ccc(CCNC(=O)CSc2nc3c(c(=O)n(C)c(=O)n3C)n2C(C)C)cc1OC | 0 | 0 | 0
Cc1ccc2nsnc2c1S(=O)(=O)N1CCOCC1 | ? | 0 | 0
CC(C)CN(C(=O)c1nn(C)c(=O)c2ccccc12)c1nc2ccccc2s1 | 0 | 0 | 0
CCOCCCNS(=O)(=O)c1ccc(NC(=O)c2ccccc2)cc1 | 0 | 0 | 0
Cc1ccc(OP(=O)(Nc2c(C)n(C)n(-c3ccccc3)c2=O)Oc2ccc(C)cc2)cc1 | 0 | 0 | 0
COC(=O)N1CCC2(CC1)CCN(C(c1ccccc1)c1ccccc1)CC2 | 0 | - | 0
COc1ccc(OC)c(S(=O)(=O)Nc2c(C)cccc2C)c1 | 0 | - | -
COc1ccc(O[C@H]2C=C[C@@H](c3ccccc3)O[C@H]2COC(=O)NCc2cccc3ccccc23)cc1 | 0[13.5 µM] | - | -
CN(C)S(=O)(=O)c1cccc(NC(=S)N/N=C/C(c2ccccc2)c2ccccc2)c1 | 10µM | 0 | 18µM
O=C(c1ccco1)N1CCN(c2ncccn2)CC1 | ? | 0 | 0
SMILES | ALDH1A1 inh | PNC inhibitor | HPGD inh
C=CCN(CC=C)C(=S)NC(=O)/C=C/c1ccc(OC)cc1 | 0 | ? | 0
Nc1ccc(S(N)(=O)=O)cc1 | 0 | - | 0
CC(=O)c1cccc(NC(=O)C2CCN(S(=O)(=O)c3ccccc3)CC2)c1 | 0 | 0 | 0
O=C(c1ccc(COc2ccccc2Br)cc1)N1CCCCCC1 | 0 | - | -
O=S(=O)(c1cccc2nsnc12)N1CCN(c2ccc(F)cc2)CC1 | 0 | - | -
CSc1nc2ccccc2s1 | 0 | 0 | 0
CCS(=O)(=O)N1CCN(c2ccc(Cl)cc2[N+](=O)[O-])CC1 | 0 | -83.3 | 0
O=C(CSc1nnc(-c2ccc(Br)o2)n1Cc1ccccc1)c1ccccc1F | ? | ? | 32µM
C=CCOc1c2ccc(C(=O)NCCc3ccc(C)cc3)cc2nn1C | ? | 0 | ?
Cc1cccc(C)c1N1CC(=O)N(c2c(C)cccc2C)CC1=O | 0 | 0 | 0
COc1ccc(NC2=CC(c3ccc(OC)c(OC)c3)N(c3ccc(OC)cc3)C2=O)cc1 (stereo unspecified) | 14µM | 0 | ?
CCOCC(=O)Nc1nc2ccc(OCC)cc2s1 | 16µM | ? | 0
CC(=O)c1cccc(NS(=O)(=O)c2c(C)n[nH]c2C)c1 | 0 | ? | 0
O=C(CN1C(=O)CCSc2ccccc21)Nc1ccccc1 | 0 | 0 | 0
O=C(Nc1nccs1)c1ccc(-c2ccccc2Cl)o1 | 25.1µM | ? | ?
CCSc1nc2sc3c(c2c(=O)n1C1CCCCC1)CCN(C)C3 | ? | 0 | 0
CCOC(=O)/C(C#N)=C1/C=CN(c2ccc(C)cc2)C=N1 | ? | 0 | 0

High-throughput results (PubChem)
